Test results taken from the antibiotic and cytotoxicity screens of Wong et al. (2023).
About 500 (1.3%) of roughly 39,000 compounds were called active. Only a selection was taken, and actives are over-represented in it overall.

The molecules below were run on S. aureus RN4220 (assay: growth inhibition call (relative growth <= 0.2)). Details: 50 µM.

Row | Structure (SMILES) | growth inhibition call
1 | CCOC(=O)CCC(=O)O[C@H]1[C@H](O[C@@H]2[C@@H](C)[C@H](O[C@H]3C[C@@](C)(OC)[C@@H](O)[C@H](C)O3)[C@@H](C)C(=O)O[C@H](CC)[C@@](C)(O)[C@H](O)[C@@H](C)C(=O)[C@H](C)C[C@@]2(C)O)O[C@H](C)C[C@@H]1N(C)C | active
2 | O=C([O-])C1=C(CSc2nnnn2CS(=O)(=O)[O-])CSC2C(NC(=O)C(O)c3ccccc3)C(=O)N12.[Na+].[Na+] (centres undefined) | active
3 | COc1ccccc1[C@@H](NC(=O)C1CCN(CCOc2ccc(Cl)cc2Cl)CC1)c1ccccn1 | inactive
4 | COc1ccc2c3c([nH]c2c1)[C@@H](CO)N(C[C@]13CN(CC2CCCCC2)C1)C(=O)Nc1cccc(c1)F | inactive
5 | CC(C)(Sc1cc(C(C)(C)C)c(O)c(C(C)(C)C)c1)Sc1cc(C(C)(C)C)c(OC(=O)CCC(=O)O)c(C(C)(C)C)c1 | inactive
6 | C[C@@H]1CN([C@H](C)CO)C(=O)c2cccc(NC(=O)Nc3cccc4ccccc34)c2O[C@@H]1CN(C)C(=O)Nc1cccc2ccccc12 | inactive
7 | O=C(Nc1ccc(S(=O)(=O)OCC(F)(F)C(F)(F)C(F)(F)C(F)F)cc1)NC1(C(F)(F)F)Oc2ccccc2O1 | active
8 | CC(=O)Nc1ncc([N+](=O)[O-])s1 | inactive
9 | CC(=O)O[C@@H]1[C@@H]2OC(=O)[C@H](OC(C)=O)[C@@H]2O[C@H]1n1ccc(=O)[nH]c1=O | inactive
10 | CC[C@@H](C)CCCC(=O)N[C@@H](CCN)C(=O)N[C@H](C(=O)N[C@@H](CCN)C(=O)N[C@H]1CCNC(=O)[C@H]([C@@H](C)O)NC(=O)[C@H](CCN)NC(=O)[C@H](CCN)NC(=O)[C@H](CC(C)C)NC(=O)[C@@H](CC(C)C)NC(=O)[C@H](CCN)NC1=O)[C@@H](C)O | inactive
11 | O=C1CN(N=Cc2ccc([N+](=O)[O-])o2)C(=O)N1 | active
12 | COc1ccc(S(=O)(=O)Nc2cccc3c2O[C@@H](CN(C)C(=O)NC(C)C)[C@@H](C)CN([C@@H](C)CO)C3=O)cc1 | inactive
13 | C[C@@H]1CN([C@H](C)CO)C(=O)Cc2cc(NC(=O)C3CCCCC3)ccc2O[C@@H]1CN(C)Cc1ccc(C(F)(F)F)cc1 | inactive
14 | CCC1OC(=O)C(C)C(=O)C(C)C(OC2OC(C)CC(N(C)C)C2O)C(C)(OC)CC(C)C(=O)C(C)C2N(CCCCn3cnc(-c4cccnc4)c3)C(=O)OC12C (centres undefined) | active
15 | CCCN(C)C[C@H]1OCCCC[C@@H](C)Oc2ccc(NS(=O)(=O)c3ccc(Cl)cc3)cc2C(=O)N([C@H](C)CO)C[C@@H]1C | inactive
16 | C[C@H]1CN([C@@H](C)CO)S(=O)(=O)c2ccc(C#Cc3ccc(F)cc3)cc2O[C@@H]1CN(C)C(=O)CN(C)C | inactive
17 | Cc1noc(C)c1S(=O)(=O)Nc1ccc2c(c1)C(=O)N([C@@H](C)CO)C[C@@H](C)[C@@H](CN(C)S(C)(=O)=O)OCCCC[C@@H](C)O2 | inactive
18 | C[C@@H]1CCCCO[C@@H](CN(C)C(=O)C2CCCCC2)[C@@H](C)CN([C@@H](C)CO)C(=O)c2cc(NS(=O)(=O)c3cccs3)ccc2O1 | inactive
19 | COc1ccc(CN(C)C[C@H]2Oc3c(NS(=O)(=O)c4cn(C)cn4)cccc3C(=O)N([C@@H](C)CO)C[C@@H]2C)cc1 | inactive
20 | COc1ccc2[nH]c(=O)[nH]c(=O)c2c1 | active

Row | Structure (SMILES) | growth inhibition call
21 | O=C(C[C@@H]1CC[C@@H]2[C@H](COC[C@H](O)CN2S(=O)(=O)c2ccc(Cl)cc2)O1)NCC1CCCCC1 | inactive
22 | COC(=O)N/N=C/c1ccc([N+](=O)[O-])o1 | inactive
23 | CC(C)(C)[S@@](=O)N1Cc2cc(C(=O)N[C@@H]3CCN(Cc4ccccc4)C3)nc(-c3cccc(-c4ccncc4)c3)c2[C@H]1CCO | inactive
24 | C[N+](C)(C)CCCCCCNC(=O)[C@H]1C[C@H]2C(=O)N[C@@H](CCCC[N+](C)(C)C)C(=O)N2[C@H]1c1ccc(O)cc1 | inactive
25 | C[C@H](CO)N1C[C@H](C)[C@H](CN(C)Cc2ccccc2)Oc2ccc(NC(=O)Nc3ccc(C(F)(F)F)cc3)cc2C1=O | active
26 | Clc1ccc(COC(Cn2ccnc2)c2ccc(Cl)cc2Cl)cc1.O=[N+]([O-])O (centres undefined) | inactive
27 | C[C@@H]1CCCCO[C@H](CN(C)S(=O)(=O)c2cn(C)cn2)[C@H](C)CN([C@H](C)CO)C(=O)c2cc(N(C)C)ccc2O1 | inactive
28 | COc1ccc(NC(=O)Nc2cccc3c2O[C@H](CN(C)Cc2ccc(-c4ccccc4)cc2)[C@H](C)CN([C@H](C)CO)C3=O)cc1 | inactive
29 | C[C@@H]1CN([C@@H](C)CO)C(=O)c2cccc(NC(=O)C3CCCCC3)c2O[C@@H]1CN(C)C(=O)Nc1ccc(C(F)(F)F)cc1 | active
30 | C[C@H](CO)N1C[C@H](C)[C@H](CN(C)Cc2ccc(C(=O)O)cc2)OCc2ccccc2-c2c(n(C)c3ccccc23)C1=O | active
31 | C[C@H]1CN([C@@H](C)CO)C(=O)c2cc(NC(=O)C3CC3)ccc2O[C@H]1CN(C)C(=O)Nc1ccc2c(c1)OCO2 | inactive
32 | C[C@@H]1CN([C@H](C)CO)C(=O)c2cccc(NC(=O)Nc3cccc4ccccc34)c2O[C@@H]1CN(C)C(=O)Nc1ccc2c(c1)OCO2 | inactive
33 | CC(C)NC(=O)N(C)C[C@H]1Oc2ccc(NS(=O)(=O)c3ccc(F)cc3)cc2CC(=O)N([C@H](C)CO)C[C@H]1C | inactive
34 | CC[C@@H](C)CCCCC(=O)N[C@@H](CCN)C(=O)N[C@H](C(=O)N[C@@H](CCN)C(=O)N[C@H]1CCNC(=O)[C@H]([C@@H](C)O)NC(=O)[C@H](CCN)NC(=O)[C@H](CCN)NC(=O)[C@H](CC(C)C)NC(=O)[C@@H](Cc2ccccc2)NC(=O)[C@@H](CCN)NC1=O)[C@@H](C)O | inactive
35 | CCCNC(=O)N1C[C@H](O)COC[C@@H]2O[C@H](CC(=O)N3CCN(C)CC3)CC[C@H]21 | inactive
36 | C[C@@H]1CCCCO[C@H](CN(C)C(=O)CCC(F)(F)F)[C@H](C)CN([C@H](C)CO)C(=O)c2cc(NS(=O)(=O)c3cccs3)ccc2O1 | inactive
37 | Cc1ccc(S(=O)(=O)N(C)C[C@H]2OCCCC[C@@H](C)Oc3ccc(NC(=O)CCCCCC(=O)Nc4ccccc4N)cc3C(=O)N([C@H](C)CO)C[C@@H]2C)cc1 | inactive
38 | Cc1noc(C)c1NC(=O)Nc1ccc2c(c1)CC(=O)N([C@H](C)CO)C[C@H](C)[C@H](CN(C)Cc1ccc(Cl)c(Cl)c1)O2 | inactive
39 | C[C@@H]1CN([C@H](C)CO)C(=O)Cc2cc(NC(=O)CCCCCC(=O)Nc3ccccc3N)ccc2O[C@@H]1CN(C)C(=O)Nc1ccc(C(F)(F)F)cc1 | inactive
